Assay outcomes: PubChem BioAssay, National Center for Advancing Translational Sciences (NCATS)
NPSR antag: qHTS Assay for Antagonists of the Neuropeptide S Receptor: cAMP Signal Transduction; Q6W5P4; CHO-NPSR cells, cAMP TR-FRET, antagonist mode; Potency, µM (titrated, usually from 38.3 µM), for inactives: top-dose activity change, negative = inhibition, usual class: inhibitors; 220,000 tested, 1% active; AID 1461, 2008; further: nearly all actives have a fitted effect of over 50% in size
Gal4-VP16 FLuc: VP16 counterscreen qHTS for inhibitors of ROR gamma transcriptional activity; Drosophila S2 Gal4-VP16 UAS-luciferase, luminescence, 20 h; Potency, µM (series often up to 53.6 µM), for the others: top-dose activity, negative = inhibition, actives largely listed as inhibitors; 310,000 tested, 3.5% active;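 further: Gal4-VP16 expression switched on by copper sulfate through the metallothionein promoter; nearly all actives have a fitted effect of over 50% in size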
B2AR arrestin: qHTS assay of beta-arrestin-biased ligands of beta2-adrenergic receptor | Beta-2 adrenergic receptor (Homo sapiens), P07550 | beta-arrestin recruitment to beta2AR, cell-based reporter | Potency, µM (top dose mostly 46.1 µM), for the others: top-dose activation, most hits filed as activators | 330,000 tested, 0.02% active;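 further: 0% = DMSO controls and full agonism = EC100 isoproterenol or metaproterenol; nearly all actives have a fitted effect of over 65% in size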
Target sequence (P07550 whole entry, looked up): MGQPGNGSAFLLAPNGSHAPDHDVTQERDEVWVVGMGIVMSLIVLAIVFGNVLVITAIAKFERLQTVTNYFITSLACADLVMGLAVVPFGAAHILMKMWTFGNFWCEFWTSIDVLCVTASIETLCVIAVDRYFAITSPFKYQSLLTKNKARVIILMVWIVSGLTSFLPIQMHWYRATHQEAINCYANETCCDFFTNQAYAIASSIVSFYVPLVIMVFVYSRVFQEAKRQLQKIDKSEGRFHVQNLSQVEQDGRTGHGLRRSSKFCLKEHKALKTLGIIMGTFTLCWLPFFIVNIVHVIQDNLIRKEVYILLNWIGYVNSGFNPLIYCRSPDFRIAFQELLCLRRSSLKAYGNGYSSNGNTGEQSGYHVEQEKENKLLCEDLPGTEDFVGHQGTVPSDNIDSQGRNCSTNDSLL
RORgamma inh: qHTS for inhibitors of ROR gamma transcriptional activity; Drosophila S2 Gal4-RORgamma UAS-luciferase reporter, 20 h; 310,000 tested, 5.4% active; Nuclear receptor ROR-gamma (Mus musculus), P51450; Potency, µM (titrated, usually from 53.6 µM), inactives show at the highest dose activity change, negative = inhibition, most hits filed as inhibitors; further: nearly all actives have a fitted effect of over 60% in size
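Luminescence from a UAS-regulated Photinus luciferase reporter in stably transfected Drosophila Schneider cells is measured; decreased signal marks ROR gamma inhibition. Fusion expression is induced by 700 uM copper sulfate for 20 hr.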
* = called active by the depositor; ! = a repeat was not active; [ ] = remark or other dose. An excerpt weighted towards active compounds, which were near 5.7% of everything screened. The call rests on the fitted dose curve; in most records, active means well fitted curve in the direction sought with a large enough effect; inconclusive means small, poorly fitted or top-dose-only effect, or another doubt; inactive means no such curve, though single readings can be large; an effect the other way counts as inactive or inconclusive. Unless noted, on the % scale 0 is the no-effect control and ±100 the full control effect; potency means the concentration at half of the fitted maximal effect.

`CCCN1C2CCCC1CC(NC(=S)Nc1cc(C)cc(C)c1)C2` (stereo unspecified) gave NPSR antag -11.5%, Gal4-VP16 FLuc 14.5%, B2AR arrestin 0.4% and RORgamma inh -25.9%.
O=C(c1cc(-c2ccc(Cl)c(Cl)c2)on1)N1CCOCC1 was read as Gal4-VP16 FLuc -0.3%, B2AR arrestin -0.2% and RORgamma inh 9.3%.
Brc1ccc(N=Nc2ccc3ccccc3n2)cc1 was read as NPSR antag 35.1%, Gal4-VP16 FLuc 0.447µM*, B2AR arrestin 0.1% and RORgamma inh 0.112µM*.
Screening CCOc1cc(/C=N/Nc2nncc(-c3ccccc3)n2)ccc1O returned NPSR antag -8.8%, Gal4-VP16 FLuc 4.9%, B2AR arrestin 0.2% and RORgamma inh -7.4%.
COc1ccc(C(=O)CCS(=O)(=O)c2ccc(C)cc2)cc1 was read as Gal4-VP16 FLuc 10µM*, B2AR arrestin -1.0% and RORgamma inh 5.62µM*.
`COc1ccc(C(C)(C)C)cc1NC(=O)c1ccoc1C` gave NPSR antag -15.9%[46.1 µM], Gal4-VP16 FLuc inconclusive, B2AR arrestin -0.3% and RORgamma inh 2.24µM*.
For Cc1noc(C)c1-c1ccc2ncnc(NCc3ccccc3F)c2c1 the results were Gal4-VP16 FLuc 11.2µM* and RORgamma inh -9.3%.
For Cn1ccc(-c2ccccc2)n1 the results were NPSR antag 8.1%, Gal4-VP16 FLuc -4.5%, B2AR arrestin -0.1% and RORgamma inh -3.7%.
`COc1cccc(-c2nc(NCc3ccc(OC)cc3OC)c3ccccc3n2)c1` gave Gal4-VP16 FLuc 4.8% and RORgamma inh -10.5%.
For Cc1cc(C)cc(-n2ncc3c2CCCC3NC(=O)CCN2Cc3ccccc3C2=O)c1 (stereo unspecified) the results were Gal4-VP16 FLuc -1.9%, B2AR arrestin -0.5% and RORgamma inh 7.7%.
`Cn1c2ccccc2c2cc(/C=N/NC(=O)c3cc(O)cc(O)c3)ccc21` gave Gal4-VP16 FLuc -12.7%, B2AR arrestin -1.0% and RORgamma inh -28.6%.
For CC(C)Cn1c(/C=C/c2ccccc2)nc2ccccc21 the results were NPSR antag -27.0%[46.1 µM], Gal4-VP16 FLuc 11.2µM*, B2AR arrestin 0.1% and RORgamma inh 11.2µM*.
Screening CC(C)CN(C(=O)COC(=O)CCC(=O)c1ccc(F)cc1)c1c(N)n(Cc2ccccc2)c(=O)[nH]c1=O returned B2AR arrestin 0.0%.
O=C(O)/C=C\C(=O)Nc1ccccc1C#Cc1ccccc1 was read as NPSR antag -2.0%[46.1 µM], Gal4-VP16 FLuc 6.6%, B2AR arrestin 0.1% and RORgamma inh 15.7%.
For CCn1nc([N+](=O)[O-])c(C(C#N)c2nc3ccccc3n2C)c(Cl)c1=O (stereo unspecified) the results were NPSR antag -11.1%, Gal4-VP16 FLuc 1.8%, B2AR arrestin -0.7% and RORgamma inh -18.7%.
For COc1cnc(-c2ccccn2)nc1N(C)C the results were NPSR antag 1.1%, Gal4-VP16 FLuc inconclusive, B2AR arrestin -0.2% and RORgamma inh 17.8µM*.
Screening Cc1ccc(NS(=O)(=O)c2ccc(-c3cnc(C4CC4)o3)cc2)cc1 returned Gal4-VP16 FLuc -12.2%, B2AR arrestin 0.0% and RORgamma inh inconclusive.
Screening COc1cccc(-c2nnc3n2N=C(c2c(OC)cccc2OC)CS3)c1 returned Gal4-VP16 FLuc -2.6% and RORgamma inh -29.2%.
For O=C(NNc1nc(-c2ccccc2)c2cc(Br)ccc2n1)c1ccc(S(=O)(=O)N2CCOCC2)cc1 the results were NPSR antag -4.1%, Gal4-VP16 FLuc 12.6µM*, B2AR arrestin -0.4% and RORgamma inh 7.94µM*.
Screening CC(C)NC(=S)NC(=O)/C=C/c1ccc(F)cc1 returned NPSR antag -2.6%, Gal4-VP16 FLuc 7.08µM*, B2AR arrestin -0.6% and RORgamma inh 1.78µM*.
`c1cncc(-c2cncnc2NC2CCNCC2)c1` gave Gal4-VP16 FLuc -5.9% and RORgamma inh 26.1%.
`Cc1ccc(Nc2ncnc3ccccc23)cc1` gave NPSR antag 19.3%, Gal4-VP16 FLuc -11.1%, B2AR arrestin -0.1% and RORgamma inh 3.8%.
Screening CC(C)(C)c1ccc(C(=O)Nc2cccc3c(=O)[nH][nH]c(=O)c23)cc1 returned NPSR antag -8.8%, Gal4-VP16 FLuc 3.55µM*, B2AR arrestin 0.5% and RORgamma inh inconclusive.
For N#CC1=C(N)Oc2n[nH]c(-c3ccccn3)c2C1c1c(F)cccc1Cl (stereo unspecified) the results were NPSR antag -27.5%[46.1 µM], Gal4-VP16 FLuc 8.91µM*, B2AR arrestin 0.3% and RORgamma inh 3.16µM*.
Screening CC(C)C(=O)NC(=S)/C=C1/N(C)c2ccccc2C1(C)C returned NPSR antag -19.6%, Gal4-VP16 FLuc 3.98µM*, B2AR arrestin 3.3% and RORgamma inh 3.55µM*.
`CC1c2c([nH]c3ccccc23)CCC1C(=O)O` (stereo unspecified) gave NPSR antag 1.4%, Gal4-VP16 FLuc -28.5%, B2AR arrestin -0.9% and RORgamma inh -20.7%.
`Cc1cc(O)cc(O)c1C=NCc1ccco1` gave NPSR antag -38.4%, Gal4-VP16 FLuc 5.62µM*, B2AR arrestin 6.5% and RORgamma inh inconclusive.
`Brc1cccc(-c2nnc(SCc3nc4ccccc4[nH]3)o2)c1` gave NPSR antag -9.6%[46.1 µM], Gal4-VP16 FLuc -17.3%, B2AR arrestin -0.9% and RORgamma inh 11.2µM*.
`C[C@H]1C=CC(=O)C[C@H]1c1c(F)cccc1Cl` gave Gal4-VP16 FLuc -13.8% and RORgamma inh -3.7%.
`Cc1cccc(N2CCN(C(=O)C3CCC(CNS(=O)(=O)c4cccs4)CC3)CC2)c1C` (stereo unspecified) gave Gal4-VP16 FLuc 11.2µM*, B2AR arrestin -1.0% and RORgamma inh inconclusive.
For CC(=O)Nc1cccc(NC(=S)Nc2cccc3ccccc23)c1 the results were Gal4-VP16 FLuc inconclusive, B2AR arrestin -1.0% and RORgamma inh 12.6µM*.
CCCC(C)c1nnc(NC(=O)c2cc(C(=O)OC)cc([N+](=O)[O-])c2)s1 (stereo unspecified) was read as NPSR antag -13.5%[46.1 µM], Gal4-VP16 FLuc 15.8µM*, B2AR arrestin -0.8% and RORgamma inh 10µM*.
Screening O=C(c1ccc(F)cc1)C1CCN(CCn2c(=O)[nH]c3ccccc3c2=O)CC1 returned NPSR antag 1.58µM*!, Gal4-VP16 FLuc 2.6%, B2AR arrestin 0.1% and RORgamma inh 13.8%.
Cc1ccc(/C=C2/NC(=O)N(Cc3ccccc3F)C2=O)s1 was read as NPSR antag 1.8%, Gal4-VP16 FLuc -7.2%, B2AR arrestin -0.1% and RORgamma inh 7.5%.
Screening Cc1ccc(C2CC2c2n[nH]c(=S)n2-c2cccc(Cl)c2)cc1 (stereo unspecified) returned NPSR antag -21.4%, Gal4-VP16 FLuc 7.08µM*, B2AR arrestin -1.0% and RORgamma inh 2.51µM*.
Screening COc1cccc([C@@H]2Oc3ccc(OC)cc3C(=O)[C@H]2OC(=O)NCc2ccco2)c1 returned Gal4-VP16 FLuc -12.2% and RORgamma inh -13.1%.
Screening Cc1c(Cl)cccc1NC(=S)NCCC(C)C returned NPSR antag -7.1%[46.1 µM], Gal4-VP16 FLuc 6.31µM*, B2AR arrestin 0.0% and RORgamma inh 4.47µM*.
